# Measured values reported in the supplement of paper PMC10849652.
# Targets with a hit are over-represented here; the source holds about 8,800 in all. About 0.5% of all pairs of compound and target were hits.
# Compound: C1CN(CCC1(CC2=CC=C(C=C2)Cl)N)C3=NC=NC4=C3C=CN4
# Assay: log2 fold change, soluble protein after heating vs DMSO (PISA); higher = thermal stabilisation; K562 lysate, 10 uM; active = over 0.2 and 3.5 SD of the protein, either way, in both replicates (recomputed)
# Procedure, shortened: (§1)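 Following dounce homogenisation of K562 pellets in PBS pH 7.4 with 1 mM MgCl2, crude extract at 1 mg/mL protein was incubated for 30 min with 10 μM compound. Aliquots were then heated for 3 min over 48°C-58°C and pooled, NP-40 was added to 0.5% at 4°C, and soluble protein was recovered as the supernatant at 21,000xg for 90 min. Channel-sum-equalised TMTpro 16plex LC-MS/MS quantified this protein. Each value, from duplicates, is a log-two fold change in thermal stability relative to solvent controls.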
# Sequence of UniProt P67936 (P67936 whole entry, looked up): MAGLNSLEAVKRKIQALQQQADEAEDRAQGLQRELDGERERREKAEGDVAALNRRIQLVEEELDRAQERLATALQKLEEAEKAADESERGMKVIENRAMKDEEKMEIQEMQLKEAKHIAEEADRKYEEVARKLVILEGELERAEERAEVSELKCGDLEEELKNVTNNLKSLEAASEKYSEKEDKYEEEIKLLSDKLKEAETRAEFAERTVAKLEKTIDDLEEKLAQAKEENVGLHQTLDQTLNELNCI
# Sequence of UniProt P42166 (P42166 whole entry, looked up): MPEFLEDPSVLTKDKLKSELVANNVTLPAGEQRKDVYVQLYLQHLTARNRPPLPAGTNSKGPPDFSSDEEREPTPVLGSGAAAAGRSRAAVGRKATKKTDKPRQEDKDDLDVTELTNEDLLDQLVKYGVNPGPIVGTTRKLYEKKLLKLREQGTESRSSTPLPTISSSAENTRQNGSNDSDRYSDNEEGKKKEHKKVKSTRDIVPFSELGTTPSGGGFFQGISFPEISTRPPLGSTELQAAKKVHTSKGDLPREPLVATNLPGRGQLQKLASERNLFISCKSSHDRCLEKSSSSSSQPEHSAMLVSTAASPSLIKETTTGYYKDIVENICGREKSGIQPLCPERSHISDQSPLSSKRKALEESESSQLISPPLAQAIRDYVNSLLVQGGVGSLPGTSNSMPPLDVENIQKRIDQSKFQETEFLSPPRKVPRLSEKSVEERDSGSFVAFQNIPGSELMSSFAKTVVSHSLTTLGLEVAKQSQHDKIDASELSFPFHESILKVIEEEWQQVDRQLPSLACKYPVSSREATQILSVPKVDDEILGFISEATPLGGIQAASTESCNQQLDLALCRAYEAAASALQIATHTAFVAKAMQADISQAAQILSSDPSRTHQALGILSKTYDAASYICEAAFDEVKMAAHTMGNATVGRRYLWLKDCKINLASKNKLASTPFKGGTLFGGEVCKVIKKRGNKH
# Sequence of UniProt Q96F44 (Q96F44 whole entry, looked up): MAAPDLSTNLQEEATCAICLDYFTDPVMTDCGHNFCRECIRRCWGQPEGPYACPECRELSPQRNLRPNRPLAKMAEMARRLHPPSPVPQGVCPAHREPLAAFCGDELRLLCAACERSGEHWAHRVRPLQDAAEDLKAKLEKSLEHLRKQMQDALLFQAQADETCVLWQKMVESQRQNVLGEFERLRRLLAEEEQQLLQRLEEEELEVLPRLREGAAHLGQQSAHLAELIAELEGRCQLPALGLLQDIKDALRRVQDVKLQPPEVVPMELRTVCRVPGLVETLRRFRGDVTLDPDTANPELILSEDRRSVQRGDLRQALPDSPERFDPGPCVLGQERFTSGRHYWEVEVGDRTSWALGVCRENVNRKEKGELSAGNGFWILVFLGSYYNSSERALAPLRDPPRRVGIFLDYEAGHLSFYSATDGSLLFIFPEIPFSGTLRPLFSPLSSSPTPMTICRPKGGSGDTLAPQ
# Sequence of UniProt Q15813 (Q15813 whole entry, looked up): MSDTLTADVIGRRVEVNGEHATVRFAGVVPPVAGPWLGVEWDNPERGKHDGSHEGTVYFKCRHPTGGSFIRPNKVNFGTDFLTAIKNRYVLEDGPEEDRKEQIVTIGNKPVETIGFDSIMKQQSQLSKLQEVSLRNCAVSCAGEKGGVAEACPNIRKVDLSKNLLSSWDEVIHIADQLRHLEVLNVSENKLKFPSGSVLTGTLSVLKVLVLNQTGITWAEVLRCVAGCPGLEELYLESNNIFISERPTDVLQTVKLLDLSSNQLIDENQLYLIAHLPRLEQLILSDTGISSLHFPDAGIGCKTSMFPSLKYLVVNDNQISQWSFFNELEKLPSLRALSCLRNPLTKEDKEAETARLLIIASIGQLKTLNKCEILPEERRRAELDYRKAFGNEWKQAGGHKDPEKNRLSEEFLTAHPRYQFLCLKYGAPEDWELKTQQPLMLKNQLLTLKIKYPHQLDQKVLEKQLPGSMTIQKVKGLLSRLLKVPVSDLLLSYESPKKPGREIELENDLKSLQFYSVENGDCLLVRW
# Sequence of UniProt O43493 (O43493 whole entry, looked up): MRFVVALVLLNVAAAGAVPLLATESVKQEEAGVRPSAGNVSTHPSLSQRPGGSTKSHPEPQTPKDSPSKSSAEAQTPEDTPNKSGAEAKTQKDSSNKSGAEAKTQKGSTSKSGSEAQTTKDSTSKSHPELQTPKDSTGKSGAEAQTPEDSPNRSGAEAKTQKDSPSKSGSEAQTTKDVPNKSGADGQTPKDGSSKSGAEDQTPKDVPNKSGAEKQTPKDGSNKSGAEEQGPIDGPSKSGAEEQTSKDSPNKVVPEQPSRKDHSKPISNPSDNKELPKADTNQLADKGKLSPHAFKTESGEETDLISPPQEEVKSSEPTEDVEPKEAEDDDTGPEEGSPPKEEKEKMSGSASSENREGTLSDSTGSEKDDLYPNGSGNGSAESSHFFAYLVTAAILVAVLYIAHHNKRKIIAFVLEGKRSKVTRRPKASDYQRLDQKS
# Sequence of UniProt Q8WVT3 (Q8WVT3 whole entry, looked up): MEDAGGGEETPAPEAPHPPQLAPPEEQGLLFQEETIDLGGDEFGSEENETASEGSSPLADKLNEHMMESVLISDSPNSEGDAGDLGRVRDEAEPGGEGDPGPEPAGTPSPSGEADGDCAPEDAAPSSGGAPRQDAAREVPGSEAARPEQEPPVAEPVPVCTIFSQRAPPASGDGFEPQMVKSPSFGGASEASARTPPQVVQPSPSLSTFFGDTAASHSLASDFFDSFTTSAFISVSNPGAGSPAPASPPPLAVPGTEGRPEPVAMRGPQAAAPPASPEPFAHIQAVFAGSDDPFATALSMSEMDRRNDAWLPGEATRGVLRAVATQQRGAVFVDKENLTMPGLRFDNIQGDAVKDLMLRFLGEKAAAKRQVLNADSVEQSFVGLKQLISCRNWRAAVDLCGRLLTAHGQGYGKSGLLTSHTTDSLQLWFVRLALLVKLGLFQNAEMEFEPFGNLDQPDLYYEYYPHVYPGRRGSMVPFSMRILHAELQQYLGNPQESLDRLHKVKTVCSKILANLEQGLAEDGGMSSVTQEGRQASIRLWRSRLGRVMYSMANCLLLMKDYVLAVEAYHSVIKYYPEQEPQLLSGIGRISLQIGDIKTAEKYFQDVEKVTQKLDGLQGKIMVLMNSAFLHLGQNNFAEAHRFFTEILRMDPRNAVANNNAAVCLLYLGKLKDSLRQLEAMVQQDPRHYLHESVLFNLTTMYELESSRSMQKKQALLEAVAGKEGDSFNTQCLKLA
# Sequence of UniProt Q04726 (Q04726 whole entry, looked up): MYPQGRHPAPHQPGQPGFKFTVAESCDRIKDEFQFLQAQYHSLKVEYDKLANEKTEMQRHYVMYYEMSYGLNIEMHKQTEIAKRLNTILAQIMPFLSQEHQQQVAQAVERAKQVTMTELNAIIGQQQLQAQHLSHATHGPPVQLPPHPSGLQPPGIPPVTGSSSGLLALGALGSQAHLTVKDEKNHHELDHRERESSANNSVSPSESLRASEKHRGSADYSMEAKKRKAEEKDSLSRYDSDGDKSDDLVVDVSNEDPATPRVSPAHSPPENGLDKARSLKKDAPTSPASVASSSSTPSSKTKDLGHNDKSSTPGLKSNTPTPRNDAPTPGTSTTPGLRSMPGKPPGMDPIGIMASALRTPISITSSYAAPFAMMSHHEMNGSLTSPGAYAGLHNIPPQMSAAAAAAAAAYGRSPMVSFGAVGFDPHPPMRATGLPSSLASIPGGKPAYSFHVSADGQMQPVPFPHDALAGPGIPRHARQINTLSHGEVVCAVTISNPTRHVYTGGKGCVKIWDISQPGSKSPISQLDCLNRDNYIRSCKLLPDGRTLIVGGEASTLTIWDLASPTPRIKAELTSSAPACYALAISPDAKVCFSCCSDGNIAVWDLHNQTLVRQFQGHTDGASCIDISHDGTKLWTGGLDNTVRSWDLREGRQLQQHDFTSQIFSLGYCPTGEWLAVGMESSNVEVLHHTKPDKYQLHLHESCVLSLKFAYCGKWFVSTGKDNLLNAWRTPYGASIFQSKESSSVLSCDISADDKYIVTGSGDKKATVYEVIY
# Sequence of UniProt Q9NX07 (Q9NX07 whole entry, looked up): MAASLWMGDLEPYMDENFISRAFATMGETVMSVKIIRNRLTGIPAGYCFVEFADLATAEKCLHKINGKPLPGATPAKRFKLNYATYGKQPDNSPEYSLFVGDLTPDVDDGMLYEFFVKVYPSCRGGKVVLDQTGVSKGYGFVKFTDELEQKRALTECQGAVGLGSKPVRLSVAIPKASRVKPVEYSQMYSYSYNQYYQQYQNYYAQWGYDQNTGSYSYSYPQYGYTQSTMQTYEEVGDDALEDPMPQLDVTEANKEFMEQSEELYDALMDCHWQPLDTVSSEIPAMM
# Sequence of UniProt Q9Y4P3 (Q9Y4P3 whole entry, looked up): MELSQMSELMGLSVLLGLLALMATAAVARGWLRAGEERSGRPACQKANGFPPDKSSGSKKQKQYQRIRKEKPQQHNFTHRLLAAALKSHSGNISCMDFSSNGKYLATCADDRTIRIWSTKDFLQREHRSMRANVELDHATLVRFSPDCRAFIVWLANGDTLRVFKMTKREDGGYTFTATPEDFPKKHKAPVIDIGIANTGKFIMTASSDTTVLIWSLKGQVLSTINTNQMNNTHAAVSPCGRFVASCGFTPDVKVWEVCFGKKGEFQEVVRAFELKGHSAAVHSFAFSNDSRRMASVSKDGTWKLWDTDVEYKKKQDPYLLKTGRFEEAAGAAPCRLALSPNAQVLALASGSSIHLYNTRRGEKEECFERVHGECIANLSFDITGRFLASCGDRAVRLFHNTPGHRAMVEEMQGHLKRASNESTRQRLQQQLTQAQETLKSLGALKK
# Sequence of UniProt Q14CS0 (Q14CS0 whole entry, looked up): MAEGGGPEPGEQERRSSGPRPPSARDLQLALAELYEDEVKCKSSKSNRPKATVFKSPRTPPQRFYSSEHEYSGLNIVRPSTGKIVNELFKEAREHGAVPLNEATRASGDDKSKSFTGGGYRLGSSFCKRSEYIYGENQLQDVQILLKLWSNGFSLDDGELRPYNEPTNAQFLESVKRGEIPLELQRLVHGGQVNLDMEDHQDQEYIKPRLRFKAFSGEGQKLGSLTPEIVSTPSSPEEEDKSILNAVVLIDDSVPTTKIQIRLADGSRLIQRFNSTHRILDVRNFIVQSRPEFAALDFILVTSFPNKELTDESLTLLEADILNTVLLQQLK
row,Target,log2 fold change
1,UBXN2B (UniProt Q14CS0),-0.046 (inactive)
2,TRAF2 isoform 2 (UniProt Q12933),0.029 (inactive)
3,TMOD1 (UniProt P28289),-0.002 (inactive)
4,TPD52L2 isoform 7 (UniProt O43399),-0.004 (inactive)
5,TMEM199 (UniProt Q8N511),0.027 (inactive)
6,TBCE (UniProt Q15813),0.038 (inactive)
7,TDRD3 isoform 3 (UniProt Q9H7E2),0 (inactive)
8,TRIM33 (UniProt H0Y612),-0.023 (inactive)
9,TGOLN2 isoform 7 (UniProt O43493),0.011 (inactive)
10,TBL3 (UniProt Q12788),-0.016 (inactive)
11,TECR (UniProt Q9NZ01),0.028 (inactive)
12,TTK (UniProt P33981),-0.039 (inactive)
13,TBL2 (UniProt Q9Y4P3),0.001 (inactive)
14,TPP2 (UniProt P29144),-0.005 (inactive)
15,UBAP2 (UniProt Q5T6F2),0.001 (inactive)
16,TMEM14C (UniProt Q9P0S9),-0.042 (inactive)
17,TPM4 (UniProt P67936),-0.012 (inactive)
18,TBK1 (UniProt Q9UHD2),-0.047 (inactive)
19,TMPO (UniProt P42166),0.005 (inactive)
20,TFPI (UniProt P10646),0.065 (inactive)

row,Target,log2 fold change
1,TRIM11 (UniProt Q96F44),0.002 (inactive)
2,TRIM25 (UniProt Q14258),0.021 (inactive)
3,TRAPPC12 (UniProt Q8WVT3),-0.005 (inactive)
4,TSPAN13 (UniProt O95857),-0.053 (inactive)
5,TLK2 isoform 2 (UniProt Q86UE8),0.021 (inactive)
6,TDRKH (UniProt Q9Y2W6),-0.022 (inactive)
7,TRIM33 isoform 2 (UniProt Q9UPN9),0.006 (inactive)
8,UBR4 (UniProt Q5T4S7),0.002 (inactive)
9,TRIM44 (UniProt Q96DX7),0.072 (inactive)
10,TMEM87A (UniProt Q8NBN3),-0.004 (inactive)
11,UBAP2L isoform 5 (UniProt Q14157),-0.023 (inactive)
12,UBTF (UniProt P17480),-0.022 (inactive)
13,TRIM56 (UniProt Q9BRZ2),0.003 (inactive)
14,TRNAU1AP (UniProt Q9NX07),0.015 (inactive)
15,TLE3 isoform 4 (UniProt Q04726),0.029 (inactive)
16,TPM4 isoform 2 (UniProt P67936),-0.015 (inactive)
17,TTF2 (UniProt Q9UNY4),0.032 (inactive)
18,TUBB6 (UniProt K7ES63),-0.22 (inactive)
19,TTI1 (UniProt O43156),-0.037 (inactive)

# Compound: C1COCCN1CCN2C3=CC=CC=C3N=C2NC(=O)C4=CC(=CC=C4)[N+](=O)[O-] [IRAK-1-4 Inhibitor I]
# Assay: as above
# Procedure, shortened: as §1
row,Target,log2 fold change
1,UBXN2B (UniProt Q14CS0),-0.028 (inactive)
2,TRAF2 isoform 2 (UniProt Q12933),0.033 (inactive)
3,TMOD1 (UniProt P28289),0.012 (inactive)
4,TPD52L2 isoform 7 (UniProt O43399),-0.031 (inactive)
5,TMEM199 (UniProt Q8N511),-0.033 (inactive)
6,TBCE (UniProt Q15813),-0.002 (inactive)
7,TDRD3 isoform 3 (UniProt Q9H7E2),0.051 (inactive)
8,TRIM33 (UniProt H0Y612),0.176 (inactive)
9,TGOLN2 isoform 7 (UniProt O43493),0.029 (inactive)
10,TBL3 (UniProt Q12788),0.01 (inactive)
11,TECR (UniProt Q9NZ01),0.038 (inactive)
12,TTK (UniProt P33981),-0.032 (inactive)
13,TBL2 (UniProt Q9Y4P3),-0.022 (inactive)
14,TPP2 (UniProt P29144),-0.002 (inactive)
15,UBAP2 (UniProt Q5T6F2),0.016 (inactive)
16,TMEM14C (UniProt Q9P0S9),0.064 (inactive)
17,TPM4 (UniProt P67936),0.028 (inactive)
18,TBK1 (UniProt Q9UHD2),0.082 (inactive)
19,TMPO (UniProt P42166),0.008 (inactive)
20,TFPI (UniProt P10646),0.003 (inactive)

row,Target,log2 fold change
1,TRIM11 (UniProt Q96F44),0.043 (inactive)
2,TRIM25 (UniProt Q14258),-0.009 (inactive)
3,TRAPPC12 (UniProt Q8WVT3),0.027 (inactive)
4,TSPAN13 (UniProt O95857),-0.051 (inactive)
5,TLK2 isoform 2 (UniProt Q86UE8),-0.058 (inactive)
6,TDRKH (UniProt Q9Y2W6),0.047 (inactive)
7,TRIM33 isoform 2 (UniProt Q9UPN9),-0.02 (inactive)
8,UBR4 (UniProt Q5T4S7),-0.009 (inactive)
9,TRIM44 (UniProt Q96DX7),0.043 (inactive)
10,TMEM87A (UniProt Q8NBN3),-0.028 (inactive)
11,UBAP2L isoform 5 (UniProt Q14157),0.065 (inactive)
12,UBTF (UniProt P17480),-0.024 (inactive)
13,TRIM56 (UniProt Q9BRZ2),0.062 (inactive)
14,TRNAU1AP (UniProt Q9NX07),-0.005 (inactive)
15,TLE3 isoform 4 (UniProt Q04726),-0.016 (inactive)
16,TPM4 isoform 2 (UniProt P67936),-0.022 (inactive)
17,TTF2 (UniProt Q9UNY4),-0.006 (inactive)
18,TUBB6 (UniProt K7ES63),0.048 (inactive)
19,TTI1 (UniProt O43156),0.015 (inactive)
